Source: PubChem BioAssay
Sampled rows, rich in hits. Any-hit rate of the full collection: about 3.9%.
Vc quorum ag: quorum light induction in luxS cqsA deficient V. cholerae | activation, % at 18.7 µM | hit rate 0.16% among 350,000 | V. cholerae BH1578 lux reporter, luminescence, 6 h; in the data active means activation mostly above about 9.7%, no sharp cut-off
CCHFV vOTU inh: CCHFV vOTU protease inhibition; Pep-AMC fluorescence; inhibition, % at 11.5 µM; hit rate 0.55% among 370,000; in the data active means inhibition above about 30%; further: 0% = vehicle wells with enzyme and 100% = no enzyme wells
GDH-TPI counter-1: GDH-TPI coupled enzyme inhibition counter-screen | hit rate 1.2% among 360,000 | inhibition, % at 4.8 µM | GDH-TPI coupled enzyme counterscreen, NADH absorbance; in the data active means inhibition above about 30%;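 further: 0% = DMSO wells and 100% = wells lacking the enzyme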
Mtb FBA inh: inhibitors of M. tuberculosis fructose-bisphosphate aldolase; purified M. tuberculosis FBA, fluorescence read-out; P9WQA3; AID 588726; inhibition, % at 1 µM; hit rate 2.3% among 360,000;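 further: 0% = vehicle and 100% = reference inhibitor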
Target sequence (P9WQA3 whole entry, looked up): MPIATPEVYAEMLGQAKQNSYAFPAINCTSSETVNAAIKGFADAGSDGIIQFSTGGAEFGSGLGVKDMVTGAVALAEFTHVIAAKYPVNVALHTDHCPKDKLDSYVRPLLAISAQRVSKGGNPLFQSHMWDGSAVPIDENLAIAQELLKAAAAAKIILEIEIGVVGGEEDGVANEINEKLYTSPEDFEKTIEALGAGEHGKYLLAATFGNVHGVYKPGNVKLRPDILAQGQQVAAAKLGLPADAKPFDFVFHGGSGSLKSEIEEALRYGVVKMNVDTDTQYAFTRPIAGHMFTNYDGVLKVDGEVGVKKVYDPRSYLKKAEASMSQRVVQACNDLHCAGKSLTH
Mtb FBA confirm: Mtb FBA inhibition, confirmed | shares compounds with Mtb FBA inh | hit rate 78% among 5,600 | inhibition, % at 1 µM | purified M. tuberculosis FBA, fluorescence read-out;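 further: 0% = vehicle wells and 100% = reference inhibitor wells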
GDH-TPI counter-2: inhibits GDH-TPI coupling enzymes, flagging Mtb FBA hits. shares compounds with Mtb FBA inh. inhibition, % at 1 µM. GDH-TPI coupled enzyme counterscreen, fluorescence. hit rate 81% among 5,600; in the data active means inhibition above about 10%
Starred values were filed as active, the others as inactive; i = inactive; . = no result shown; + = active, no number. Unless noted, no stated cut-off is given here; in the data, active means inhibition above about 27%; inactive means the rest.

SMILES | Vc quorum ag | CCHFV vOTU inh | GDH-TPI counter-1 | Mtb FBA inh | Mtb FBA confirm | GDH-TPI counter-2
CSCCC(C(=O)Nc1c(C)cccc1C)N1CCC(Cc2ccccc2)CC1 (stereo not drawn) | . | -4 | . | 2 | . | .
O=c1oc2c(CN3CCOCC3)c(O)ccc2c2ccccc12 | . | -6 | 5 | -4 | . | .
CC1(C)Oc2ccc3ccc(=O)oc3c2C[C@H]1O | -1 | -45 | 16 | 88* | 149* | 113*
COc1ccc2nc(SCC(=O)O)nc(C)c2c1 | 15* | -25 | 3 | 39* | 101* | 90*
Cc1nc(N/N=C\c2ccc3c(c2)OCO3)sc1C | 2 | 3 | 11 | 4 | . | .
CC(=O)c1cccc(NC(=O)CN2CCN(S(=O)(=O)/C=C/c3ccccc3)CC2)c1 | i | 10 | -11 | -1 | . | .
O=C(CSc1nnc(C2CC2)n1C1CC1)c1ccc(F)c(F)c1 | 0 | 5 | 4 | 1 | . | .
Nc1nc2n(n1)C(c1cccs1)CC(c1ccc(F)cc1)N2 (stereo not drawn) | 0 | -8 | 0 | 13 | . | .
CC1(C)C(C#N)=C(N)Oc2c1c(=O)oc1ccccc21 | i | -6 | 1 | 1 | . | .
CCc1cc2ccc(C)cc2nc1SCC(=O)Nc1cc(OC)c(OC)cc1C(=O)O | 0 | -15 | 12 | 47* | -11 | -9
O=C(N/N=C/c1cccc([N+](=O)[O-])c1)c1ccc(CN2CCOCC2)cc1 | i | 5 | 2 | 1 | . | .
COC(=O)[C@]12C[C@H](CC(=O)NCCCN3CCCC3=O)C(=O)N(Cc3ccc4c(c3)OCO4)C1=C[C@H](COCc1ccccc1)O[C@@H]2C | . | 6 | . | . | . | .
CCC(=O)Oc1ccc2c(C)cc(=O)oc2c1C | i | -91 | 4 | 39* | 94* | 95*
O=C1C(Cl)=C(NCCc2ccccc2)C(=O)N1CCc1ccccc1 | -2 | 1 | -1 | 4 | . | .
CC(=O)Nc1ccc2nc(-c3ccccc3)cn2c1 | -1 | -15 | 14 | 38* | + | 184*
COc1ccc(-c2ccc(CCC(=O)O)n2C(C)C)cc1 | i | -97 | 13 | 32* | 163* | 114*
COc1ccc(-c2cc3nc(NCCN4CCCC4)n(C)c(=O)c3s2)cc1OC | 0 | -37 | 20 | 39* | 96* | 73*
COC1=CC(=NCl)C=CC1=NCl | . | . | . | -3 | . | .
Cc1cc(C)nc(SCC(=O)Nc2ccc(S(=O)(=O)NC(C)(C)C)cc2)n1 | 0 | -6 | 7 | 5 | . | .
O=C(Nc1ccccc1)c1ccccc1N=Cc1cccc(O)c1 | 0 | -51 | 8 | 41* | 51* | 40*
Cc1ccc(-c2cc(C(=O)Nc3cccnc3)c3ccccc3n2)s1 | 0 | -36 | 8 | 42* | 59* | 43*
Cc1c(C)c2ccc(OCC(=O)N3CCN(C(=O)C4COc5ccccc5O4)CC3)cc2oc1=O (stereo not drawn) | i | -32 | 13 | 66* | 29* | 17*
CCc1cccc(NC(=O)C2CCCN2S(=O)(=O)c2ccccc2C(F)(F)F)c1 (stereo not drawn) | i | 5 | 1 | 0 | . | .
CCOC(=O)N1CCN(C(=O)c2cc(C)c3c(C)nn(-c4ccccc4)c3n2)CC1 | 3 | 3 | 2 | 66* | 0 | -2
COc1cccc(C(=O)Nc2nnc(-c3ccc(OC)cc3OC)s2)c1 | i | 5 | 4 | 0 | . | .
SMILES | Vc quorum ag | CCHFV vOTU inh | GDH-TPI counter-1 | Mtb FBA inh | Mtb FBA confirm | GDH-TPI counter-2
O=C(O)c1ccc2c(c1)C(=O)N(CCc1ccccc1)C2=O | -3 | 11 | -1 | 85* | 174* | 132*
Cc1ccc(/C=C/C(=O)OCc2nc(N)nc(Nc3ccccc3C)n2)o1 | 0 | 7 | 13 | -6 | . | .
CCOC(=O)c1c(NC(=O)C2C3CCC(O3)C2C(=O)O)sc2c1CCC(CC)C2 (stereo not drawn) | 0 | 3 | 5 | 10 | . | .
Cc1cccc(-c2nc(C#N)c(N3CCCCC3)o2)c1 | -1 | 6 | 4 | 38* | 36* | 33*
c1ccc2c(c1)oc1c(NCc3ccc4c(c3)OCO4)ncnc12 | -1 | . | 3 | -1 | . | .
COc1ccc(C(O)c2ncc(-c3cccc4ccccc34)[nH]2)cc1F (stereo not drawn) | 0 | -6 | 4 | 41* | 36* | 36*
CC1=C(C(N)=O)C(c2cccc(O)c2)n2nc(CCCO)nc2N1 (stereo not drawn) | 0 | 0 | 0 | 7 | . | .
OCc1cn(-c2ccccc2)nc1-c1ccco1 | i | -9 | 0 | 7 | . | .
COc1ccc2oc(C(=O)OCC(=O)Nc3ccccc3OC)c(C)c2c1 | -6 | . | 12 | 16 | . | .
CCN(CC)CCNC(=O)CCc1c(C)nc2c(c(C)nn2-c2ccc(C)c(C)c2)c1C | 0 | -16 | 1 | 36* | 197* | 196*
COC(=O)c1cc2c(ccn2-c2ccc(F)cc2)n1CC(=O)N1CCN(C(=O)c2ccco2)CC1 | -10 | 5 | 12 | 29* | + | 197*
Cc1nc2nc(COc3ccccc3)nn2c(C)c1Cl | -1 | 6 | 5 | 39* | + | 189*
Cc1ccc(C)c(NC(=O)NCCN2CCCCC2)c1 | -1 | 0 | 25 | -2 | . | .
CCCOc1ccccc1C1NC(=O)NC(C)=C1C(=O)OCCOCC (stereo not drawn) | . | 8 | -4 | -2 | . | .
COc1ccccc1C(=O)N1CCC(Oc2cccnc2)CC1 | . | 3 | . | . | . | .
COc1ccc(S(=O)Cc2ccc(C(=O)NCc3cccc(OC)c3)o2)cc1 (stereo not drawn) | -2 | 10 | -4 | 29* | 58* | 42*
CCOC(=O)c1nc2c(ccc3ccccc32)cc1C | i | -27 | 3 | 31* | + | 168*
Cc1nc2c(C(=O)N3CCC4(CC3)OCCO4)cnn2c(C)c1Cc1cccc(Cl)c1 | 1 | -9 | -6 | 31* | + | 192*
C/C=C(/C)C(=O)O[C@H]1[C@@H](O)c2c(ccc3ccc(=O)oc23)OC1(C)C | i | -13 | 20 | 34* | 93* | 79*
O=C(O)c1ccc(-n2cc(-c3cc4ccccc4oc3=O)[nH]c2=S)cc1 | 0 | -21 | 23 | 32* | 139* | 99*
CCOC(=O)c1sc2nc(C(C)C)c3c(c2c1N)CCC3 | 0 | -6 | 4 | 29* | 96* | 82*
Clc1ccc2nc(-c3ccc4c(c3)OCO4)cn2c1 | 3 | -62 | 29 | 45* | + | +
O=C(NCC1=C(c2cccc3ccccc23)C[C@@H]2CC[C@H]1N2Cc1ccco1)c1ccc([N+](=O)[O-])cc1 | -1 | -8 | -1 | 0 | . | .
CCC(=O)NC(=S)Nc1ccc2oc(-c3ccc(OC)cc3)nc2c1 | 0 | 6 | 2 | -2 | . | .
O=C(Cn1c(=O)c2cccn2c2ccc(F)cc21)N1CCN(c2ccc(F)cc2)CC1 | -1 | -16 | -6 | -2 | . | .
